Source: ChEMBL document CHEMBL3988442, “University of Dundee, Small-Polar-MMV Screening Library” (2021)

What follows are compounds tested against AMP-activated protein kinase, AMPK (Homo sapiens) (UniProt P54646+O43741+P54619+Q9UGJ0+Q9Y478+Q13131+Q9UGI9) (assay: AMP-dependent Kinase enzyme assay. An in vitro enzyme assay that detects ADP turnover that is directly proportional to AMPK activity. This uses naive AMPK that is activated during the assay with MK-8722). Conditions: 30 µM.
Type: functional
Design: scale not given: direction of the effect not stated beside the values
For Cc1cc(C)n(C2CN(c3nc(N)nc4c3CCCC4)C2)n1, the Percent Effect was -1.57%.
With O=C(NC1CCN(C2CC2)CC1)c1cn(-c2ccc(Cl)cc2)nn1 the Percent Effect was 0.108%.
Cn1cc(C(=O)NCc2ccc(OC3CCCCC3)nc2)ccc1=O gave a Percent Effect of -0.122%.
Cc1cc(N2CCCC(N(C)C)C2)n2nc(C)cc2n1 (stereo not given) was tested, and the Percent Effect was -1.24%.
Compound CCN(CC)S(=O)(=O)N1CCCC(c2ncc3c(n2)CCN(C)C3)C1 (stereo not given) has a Percent Effect of -4.24%.
Compound Cc1cc(C)n(-c2cccc(NC(=O)N3CCC[C@@H]3CO)c2)n1 has a Percent Effect of -5.07%.
Compound COCCNc1ccc(CNCc2cnc3nc(C)cc(C)n23)cc1 has a Percent Effect of -9.48%.
In the case of CNC(=O)COC(=O)c1cccc(-n2ccc(C(F)(F)F)n2)c1, the Percent Effect is reported as 5.41%.
N#Cc1cccnc1NCc1cccnc1N1CCCCC1 gave a Percent Effect of 7.89%.
Compound Cc1noc(C)c1S(=O)(=O)N1CCC(n2cccn2)CC1 has a Percent Effect of -5.45%.
Cc1ccccc1OCCn1cnc2oc(C)c(C(=O)O)c2c1=O was tested, and the Percent Effect was 14.5%.
In the case of CC(c1ccc(F)cc1F)N1CCN(CCC(=O)O)CC1 (stereo not given), the Percent Effect is reported as 8.21%.
In the case of CC(C)[C@H]1CN(Cc2nccn2C)C[C@@H]1NC(=O)COCC(N)=O, the Percent Effect is reported as 9.37%.
O=C(Nc1cccc(N2CCOCC2)c1)N[C@H](CO)c1ccccc1 gave a Percent Effect of 6.04%.
With c1cc(CNCc2ccc(-n3cncn3)nc2)cc(OC2CCCC2)c1 the Percent Effect was 9.46%.
For COc1ccc2c(c1)OCC(C(=O)NCc1ncc3c(n1)CCC3)C2 (stereo not given), the Percent Effect was -0.599%.
With O=C1CN(C(=O)c2cc3c(F)cc(Br)cc3[nH]2)CCN1 the Percent Effect was 8.46%.
Work on NC(=O)CN1CCc2c(Br)ccc(F)c2C1 yielded a Percent Effect of 1.51%.
Work on O=S(=O)(NCCCn1cccn1)c1ccc2c(c1)CCC2 yielded a Percent Effect of 12.2%.
Cc1cn2nc(N(C)C3CCCN(c4cccnn4)C3)sc2n1 (stereo not given) gave a Percent Effect of 2.94%.
Compound Clc1snnc1CN(Cc1cccs1)C1CC1 has a Percent Effect of 3.68%.
Work on Cc1cc(CNC(=O)NCCCC(=O)N2CCc3ccccc32)no1 yielded a Percent Effect of -2.98%.
In the case of CC(=O)c1ccc(-c2cnn(CC(=O)Nc3ccnn3C)c2)nc1, the Percent Effect is reported as 6.15%.
Compound CCC[C@H]1CN(C(=O)c2ccc3[nH]c(CO)nc3c2)C[C@@H]1N has a Percent Effect of 8.21%.
With O=C(NCCC1CN(C2CCCC2)CCO1)c1cc(=O)[nH]c(=O)[nH]1 (stereo not given) the Percent Effect was -0.888%.
NS(=O)(=O)c1ccc(NCc2ccco2)c2ncccc12 was tested, and the Percent Effect was -2.08%.
CC(C)c1noc(OCC(=O)N2CCCCC2C)n1 (stereo not given) gave a Percent Effect of -1.04%.
OC(CNCc1nnc2ccccn12)c1ccc2c(c1)OCO2 (stereo not given) was tested, and the Percent Effect was 9.33%.
Compound Cc1c(C(=O)N2CCC(C(=O)c3nc4ccccc4s3)CC2)cnn1C has a Percent Effect of 9.2%.
With Cc1ccccc1C(=O)NC(C)CN1CCOC1=O (stereo not given) the Percent Effect was 14.9%.
COc1cc(N(C)CCCn2nc(C)cc2C)ncn1 was tested, and the Percent Effect was 13.8%.
Work on Cc1cccc(CN2CCOCC2c2[nH]ncc2C)n1 (stereo not given) yielded a Percent Effect of 16.3%.
Compound Cc1cncc(C2CCN(Cc3cnc(C)nc3)CC2)n1 has a Percent Effect of 9.99%.
For Cc1cc(CN2CCC(c3cc(Cc4ccccc4)n[nH]3)CC2)[nH]n1, the Percent Effect was -6.49%.
With CN1C(=O)[C@H]2CC[C@@H]1CN(C(=O)Nc1cccc3ccccc13)C2 the Percent Effect was -18.9%.
Nc1ccc(C(=O)N2CCC(Oc3cccc(C(F)(F)F)c3)CC2)cn1 gave a Percent Effect of 6.7%.
Cc1ccc(C(C)NC(=O)N2CCCN(CC(F)F)CC2)s1 (stereo not given) showed a Percent Effect of -1.15%.
Compound Cc1cc(C)cc(-n2ncc3c2CCCC3N)c1 (stereo not given) has a Percent Effect of 15.1%.
O=C1CCC(=O)N1CCn1nnc(-c2ccc(Br)cc2)n1 gave a Percent Effect of -9.11%.
CN(Cc1nc2ccccc2n1C)C(=O)CCc1cscn1 gave a Percent Effect of 3.49%.
